{"source": "PubChem BioAssay AID624297", "about": "(National Center for Advancing Translational Sciences (NCATS), 2012)", "note": "The whole screen tested about 340,000 compounds, of which about 6,200 (1.8%) were called active. About 10% were inconclusive and are not listed. The call rests on the fitted dose curve; in most records, active means well fitted activation curve with a large enough effect; inconclusive means small, poorly fitted or top-dose-only effect; inactive means no such curve, though single readings can be large or run the other way. The sample as a whole holds a higher share of actives than the screen did. Potency means the concentration at half of the fitted maximal effect.", "data": [{"assay": "A quantitative high throughput screen for small molecules that induce DNA re-replication in SW480 colon adenocarcinoma cells; further: nearly all actives have a fitted effect of over 55% in size; on re-replication activation: % of control where 0% means no effect.", "conditions": "Hoechst DNA content imaging, 48 h; series mostly up to 46.1 µM; re-replication activation: at the top concentration", "text": "H Molecular Libraries Probe Production Network [MLPCN] NIH Chemical Genomics Center [NCGC] MLPCN Grant: Fast Track K99 CA136555 Assay Provider: Melvin DePamphilis, NICHD, NIH Assay Overview Eukaryotic cells normally restrict genome duplication to once per cell division. When this process is aberrant, DNA re-replication occurs when cells reinitiate DNA replication before the first round of replication is complete. DNA re-replication induces the DNA damage response, arrests cell proliferation, and triggers apoptosis. The cell cycle components cyclin A, Cdt-1, Cdc6 and geminin are critical regulators of this process and their misregulation results in DNA re-replication in normal and cancer cells. To identify compounds that induce re-replication in normal cells, an image-based assay was used to measure DNA content of nuclei, as detected by the fluorescent DNA binding dye, Hoechst. Cell nuclei were imaged by a fluorescence scanning plate imager and compounds that induce DNA re-replication were identified by the increase of nuclei with elevated fluorescence intensity\nFor screening, 250 cells in 5 uL/well were dispensed into black clear 1536-well plates (Aurora) using a solenoid-based dispenser. Following transfer of 23 nL compound or DMSO vehicle by a pin tool, the plates were incubated 48 hr at 37 C and 5% CO2. After addition of 1 uL/well Hoescht stain, the plates were incubated 40 min at 37 C, 5% CO2 and total intensity of fluorescent objects (nuclei) were enumerated by an Acumen Explorer Ex3 (TTP LabTech) fluorescence scanning plate imager (405 nm excitation, 500-530 nm emission). Keywords: NIH Roadmap, MLPCN, MLI, MLSMR, qHTS, NCGC, DNA replication, cancer", "values": [{"compound": "CCC(=O)OC(Cc1ccccc1)(c1ccccc1)C(C)CN(C)C", "note": "(stereo not given)", "re-replication activation": "-0.571% (inactive)"}, {"compound": "CN1CCCC(=C(c2cccs2)c2cccs2)C1", "re-replication activation": "1.53% (inactive)"}, {"compound": "CCNC[C@H](O)c1cccc(O)c1", "re-replication activation": "-5.95% [at 20.6 µM] (inactive)"}, {"compound": "c1ccc2sc(SNC3CCCCC3)nc2c1", "re-replication activation": "-0.432% (inactive)"}, {"compound": "Cc1cc2ccccn2c1C(C[N+](=O)[O-])c1c(F)cccc1Cl", "note": "(stereo not given)", "Potency": "7.31 µM (active)"}, {"compound": "CC1CNCCN1c1ccc(Cl)cc1", "note": "(stereo not given)", "re-replication activation": "-3.4% (inactive)"}, {"compound": "COc1ccc2c(c1)NP(=S)(c1ccccc1)N2", "note": "(stereo not given)", "re-replication activation": "3.98% (inactive)"}, {"compound": "CC(=O)OC1C2(CC3N4C(=O)C5(CO)SSC4(CC31O)C(=O)N5C)OC(C)C(C)(C)C2=O", "note": "(stereo not given)", "Potency": "0.461 µM (active)"}, {"compound": "CCOC(=O)CC(SP1(=S)OCC2(CCCCO2)C(C2CCCCO2)O1)C(=O)OCC", "note": "(stereo not given)", "re-replication activation": "-18.9% (inactive)"}, {"compound": "CCOc1ccc(S(=O)(=O)NCc2ccc3c(c2)OCO3)cc1C", "re-replication activation": "-55% (inactive)"}, {"compound": "Cc1cc(-c2ccc(N)c(C)c2)ccc1N", "re-replication activation": "-2.53% (inactive)"}, {"compound": "Cc1cccc([C@H](C)c2cnc[nH]2)c1C", "re-replication activation": "0.823% (inactive)"}, {"compound": "O=c1c2ccccc2nc(-c2ccco2)n1-c1ccc(Br)cn1", "re-replication activation": "-5.63% (inactive)"}, {"compound": "CCC(C)n1c(O)c(/C=N/Nc2nc3c(c(=O)n(C)c(=O)n3C)n2C)c(=O)[nH]c1=S", "note": "(stereo not given)", "Potency": "23.1 µM (active)"}, {"compound": "Nc1ccc(Cc2ccc(N)c(Cl)c2)cc1Cl", "re-replication activation": "9.5% (inactive)"}, {"compound": "CC(C)(C)CC(=O)Nc1nnc(SCC(=O)NCc2cccs2)s1", "re-replication activation": "-40.7% (inactive)"}, {"compound": "Cc1cc(C)c2c(c1)NP(=S)(c1ccccc1)N2", "note": "(stereo not given)", "re-replication activation": "1.64% (inactive)"}, {"compound": "O=c1c2ccccc2nc(/C=C/c2ccco2)n1-c1ccccc1O", "Potency": "20.6 µM (active)"}, {"compound": "COc1ccc2c3c1O[C@H]1C[C@@H](O)C=C[C@@]31CCN(C)C2", "Potency": "inactive"}, {"compound": "CC[N+]1(CCOC(=O)C(O)(c2ccccc2)c2ccccc2)CCCCC1", "re-replication activation": "16.5% (inactive)"}, {"compound": "CCN1C(=O)NC(=O)C2(CCCC2)C1=O", "re-replication activation": "-2.27% (inactive)"}, {"compound": "CCOC(=O)C1(c2ccccc2)CCN(CC(O)c2ccc(NC(C)=O)cc2)CC1", "note": "(stereo not given)", "re-replication activation": "-3.4% (inactive)"}, {"compound": "CC=C(C)C(=O)OC1CCN2CC=C(COC(=O)C(O)(C(C)OC)C(C)(C)O)C12", "note": "(stereo not given)", "re-replication activation": "-1.17% (inactive)"}, {"compound": "O=C1NC(=O)C(Cc2ccccc2)C(=O)N1", "re-replication activation": "-6.86% (inactive)"}, {"compound": "Cc1ncsc1CCCl", "re-replication activation": "-7.55% (inactive)"}, {"compound": "CC1([N+](=O)[O-])COP(=O)(Nc2ccc(F)cc2)OC1", "note": "(stereo not given)", "re-replication activation": "-4.51% (inactive)"}, {"compound": "CCC1(CC(C)c2ccccc2)C(=O)NC(=O)NC1=O", "note": "(stereo not given)", "re-replication activation": "9.81% (inactive)"}, {"compound": "CC[C@H]1CN2CCc3cc(OC)c(OC)cc3[C@@H]2C[C@@H]1C[C@H]1NCCc2cc(OC)c(OC)cc21", "Potency": "0.291 µM (active)"}, {"compound": "C=CCN1CCC23c4c5ccc(O)c4O[C@H]2C(=O)CC[C@@]3(O)C1C5", "note": "(stereo not given in full)", "re-replication activation": "-6.77% (inactive)"}, {"compound": "CC1=CC(=Cc2sc3ccccc3[n+]2C)C=C(C)O1", "Potency": "5.8 µM (active)"}, {"compound": "O=C(N/N=C/c1ccc([N+](=O)[O-])o1)c1cc([N+](=O)[O-])cc([N+](=O)[O-])c1O", "re-replication activation": "-4.03% (inactive)"}, {"compound": "O=C(CSc1ccccc1)Nc1ccc(C(=O)Nc2cccc(O)c2)cc1", "re-replication activation": "-29.6% (inactive)"}, {"compound": "COc1cc(-n2c(=S)[nH]c3ccc(C)cc3c2=O)c(Cl)cc1Cl", "Potency": "18.4 µM (active)"}, {"compound": "C[C@]12CCC3C(CC[C@H]4[C@H](O)[C@H](O)CC[C@]34C)C1CCC2=O", "note": "(stereo not given in full)", "re-replication activation": "-11.6% (inactive)"}, {"compound": "C[C@]12CCCCC1=CC(=O)C1C2CC[C@@]2(C)C1C[C@@H](F)[C@@H]2O", "note": "(stereo not given in full)", "re-replication activation": "-6.07% (inactive)"}, {"compound": "CC1CC=CCC12C(=O)NC(=S)NC2=O", "note": "(stereo not given)", "re-replication activation": "-3.08% (inactive)"}, {"compound": "C=C(C)C1(CCCC)C(=O)NC(=S)NC1=O", "re-replication activation": "0.006% (inactive)"}, {"compound": "CCC1(c2ccccc2)C(=O)NC(=O)N(C)C1=O", "note": "(stereo not given)", "re-replication activation": "-2.55% (inactive)"}, {"compound": "CC(CC(C#N)(c1ccccc1)c1ccccc1)N1CCCCC1", "note": "(stereo not given)", "re-replication activation": "-1.38% (inactive)"}, {"compound": "O=C(NCc1cccs1)c1ccc(Br)o1", "re-replication activation": "3.87% (inactive)"}, {"compound": "CCC1(C)CC(CCNCc2ccc(N(C)C)cc2)(c2ccc(F)cc2)CCO1", "note": "(stereo not given)", "Potency": "18.4 µM (active)"}, {"compound": "CCOP(=O)(OCC)C(Nc1cccc(C)c1)c1ccc(F)cc1", "note": "(stereo not given)", "re-replication activation": "-39.1% (inactive)"}, {"compound": "O=C(Cc1ccccc1[N+](=O)[O-])N1CCN(Cc2ccc3c(c2)OCO3)CC1", "Potency": "16.4 µM (active)"}, {"compound": "Fc1ccc(N2CCN(Cc3ccc4c(c3)OCO4)CC2)cc1", "re-replication activation": "-17% (inactive)"}, {"compound": "CC1CCCN1CCC(C(N)=O)(c1ccccc1)c1ccccc1", "note": "(stereo not given)", "re-replication activation": "-1.97% (inactive)"}, {"compound": "CNC(C)[C@@H](O)c1ccccc1", "note": "(stereo not given in full)", "re-replication activation": "-0.112% (inactive)"}, {"compound": "O=c1c2ccccc2nc(-c2ccccc2)n1-c1ccccn1", "re-replication activation": "-3.63% (inactive)"}, {"compound": "COc1ccc(C2CC(c3cccs3)=NN2c2nc(C)c(C(C)=O)s2)cc1OC", "note": "(stereo not given)", "Potency": "14.6 µM (active)"}, {"compound": "O=C1NC(=O)C(CCOc2ccccc2)(CCc2ccccc2)C(=O)N1", "re-replication activation": "-9.88% (inactive)"}, {"compound": "Cc1cc(=O)oc2c(C)c(OCC(=O)N3CCN(Cc4ccc5c(c4)OCO5)CC3)ccc12", "re-replication activation": "3.09% (inactive)"}]}]}
